In PubChem BioAssay (NCATS):
Several values for one entry are separate records, joined by “and”; a condition that tells them apart may be missing. Equal entries are not always repeated. Results filed as inconclusive are left out. Activity calls are given as the source filed them. Calls follow the shape of the dose curve; as a rule, active = well fitted curve in the direction sought with a large enough effect; inconclusive = small, poorly fitted or top-dose-only effect, or another doubt; inactive = no such curve, though single readings can be large; an effect the other way counts as inactive or inconclusive.

What was measured:
[1] = biological target: Cytochrome P450 3A7 (Homo sapiens) (UniProt P24462); assay: Cytochrome P450 family 3 subfamily A member 7 (CYP3A7) small molecule antagonists: luciferase biochemical qHTS assay (AID 1963596); also: % is scaled to controls: 0 for no effect and ±100 for the full control effect; nearly all actives have a fitted effect of over 40% in size
Procedure, shortened: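 Recombinant CYP3A7 P450-Glo luminescent assay: enzyme-proluciferin substrate mix preincubated with compound 10 min at room temperature, reaction started with NADPH regeneration system for 1 h. Luciferin detected by luminescence; ketoconazole as positive control.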

[2] = Viability qHTS for spleen associated tyrosine kinase inhibitor (SYKi) naive MV4-11 cells (AID 1963823); also: nearly all actives have a fitted effect of over 40% in size; also: potency is read from the fitted curve at half-maximal effect
Procedure, shortened: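 CellTiter-Glo luminescence, 10 min room-temperature incubation, gave viability. Cells: naive MV4-11 (500/well), treated 72 hr at 37 C, 5% CO2.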

[3] = Viability qHTS for spleen associated tyrosine kinase inhibitor (SYKi) drug resistant MV4-11 cells (AID 1963824); also: nearly all actives have a fitted effect of over 35% in size; also: potency is read from the fitted curve at half-maximal effect
Procedure, shortened: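 CellTiter-Glo luminescence, read 10 min after reagent addition, reports viability after a 72 hr compound exposure. Cells are an MV4-11 line made resistant to SYK inhibition, seeded at 500 per well onto compound-containing plates.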

[4] = Cellular viability qHTS for adrenocortical cancer (ACC) cell line SW-13 (AID 1963989); settings: SW-13 ACC cells viability, CellTiter-Glo, 48 h; activity (max response): hits give low values; also: nearly all actives have a fitted effect of over 65% in size; also: potency is read from the fitted curve at half-maximal effect;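 as to activity (max response): cells grown in serum-free medium with ITS supplement; % is scaled to controls: 0 for no effect and ±100 for the full control effect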
Procedure, shortened: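 48 h treatment, SW-13 in ITS/DMEM serum-free; doses up to 46 uM; readout CellTiter-Glo luminescence; curve fit four-parameter logistic.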

[5] = Cellular viability qHTS for adrenocortical cancer (ACC) cell line NCI-H295R (AID 1963990); also: nearly all actives have a fitted effect of over 60% in size; also: potency is read from the fitted curve at half-maximal effect
Procedure, shortened: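 Compound titrations (up to 46 uM final) are applied to NCI-H295R cultures for 48 h at 37C. Viable cell number is estimated by CellTiter-Glo signal, normalised to DMSO and doxorubicin controls.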

[6] = Quantitative highthroughput screen to assess conditional lethalithy of NOMO1 cells grown in RPMI1640 with untreated serum (RPMI+s) (AID 1963876); also: potency is read from the fitted curve at half-maximal effect; nearly all actives have a fitted effect of over 35% in size
Procedure, shortened: (§1)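 Each medium arm—HPLM with 10% dialyzed FBS, or RPMI1640 with 5 mM glucose and 10% untreated or dialyzed FBS—was screened against an 11-point, 3-fold compound titration for 48 h at 37 °C, with CellTiter-Glo luminescence as endpoint.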

[7] = Quantitative highthroughput screen to assess conditional lethalithy of NOMO1 cells grown in RPMI1640 with dialyzed fetal bovine serum (RPMI+ds) (AID 1963877); also: potency is read from the fitted curve at half-maximal effect; nearly all actives have a fitted effect of over 30% in size
Procedure, shortened: as §1

[8] = Quantitative highthroughput screen to assess conditional lethalithy of NOMO1 cells grown in Human Plasma-Like Medium with dialyzed fetal bovine serum (HPLM+ds) (AID 1963878); also: potency is read from the fitted curve at half-maximal effect; nearly all actives have a fitted effect of over 35% in size
Procedure, shortened: as §1

[9] = Quantitative highthroughput screen to assess conditional lethalithy of P12 Ichikawa cells grown in Human Plasma-Like Medium with dialyzed fetal bovine serum (HPLM+ds) (AID 1963879); settings: Potency: viability; also: potency is read from the fitted curve at half-maximal effect; nearly all actives have a fitted effect of over 35% in size
Procedure, shortened: as §1

[10] = Quantitative highthroughput screen to assess conditional lethalithy of P12 Ichikawa cells grown in RPMI1640 with dialyzed fetal bovine serum (RPMI+ds) (AID 1963880); settings: Potency: P12-Ichikawa viability
Procedure, shortened: as §1

[11] = Quantitative highthroughput screen to assess conditional lethalithy of P12 Ichikawa cells grown in RPMI1640 with untreated serum (RPMI+s) (AID 1963881); settings: Potency: viability
Procedure, shortened: as §1

[12] = Quantitative highthroughput screen to assess conditional lethalithy of SEM cells grown in Human Plasma-Like Medium with dialyzed fetal bovine serum (HPLM+ds) (AID 1963882)
Procedure, shortened: as §1

[13] = Quantitative highthroughput screen to assess conditional lethalithy of SEM cells grown in RPMI1640 with unreated serum (RPMI+s) (AID 1963883)
Procedure, shortened: as §1

Chain of Cytochrome P450 3A7 (Homo sapiens) (P24462 whole entry, looked up): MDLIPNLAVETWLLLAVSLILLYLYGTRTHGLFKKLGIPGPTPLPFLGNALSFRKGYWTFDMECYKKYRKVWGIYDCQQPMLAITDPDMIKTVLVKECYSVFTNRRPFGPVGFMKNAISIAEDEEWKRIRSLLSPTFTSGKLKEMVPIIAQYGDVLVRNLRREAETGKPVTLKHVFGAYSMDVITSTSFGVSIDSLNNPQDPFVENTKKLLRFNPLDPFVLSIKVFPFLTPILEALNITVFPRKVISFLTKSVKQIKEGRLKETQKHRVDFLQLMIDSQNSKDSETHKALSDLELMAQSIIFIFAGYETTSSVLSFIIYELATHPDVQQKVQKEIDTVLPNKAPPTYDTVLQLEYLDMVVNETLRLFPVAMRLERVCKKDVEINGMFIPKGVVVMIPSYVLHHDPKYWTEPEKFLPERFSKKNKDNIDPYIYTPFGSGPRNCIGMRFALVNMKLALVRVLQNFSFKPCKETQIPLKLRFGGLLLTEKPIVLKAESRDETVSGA

CC1(C)O[C@@H]2C[C@H]3[C@@H]4C[C@H](F)C5=CC(=O)C=C[C@]5(C)[C@@]4(F)[C@@H](O)C[C@]3(C)[C@]2(C(=O)CO)O1
inactive: Potency [1] | Potency [2] | activity (max response) [4] -5.78% and 9.51% | Potency [5]
active: Potency [3] 20.9 µM

CCCCCCCC(=O)[O-].CCCCCCCC(=O)[O-].[Zn+2]
inactive: Potency [1] | Potency [2] | Potency [3] | Potency [5]

CNCCC(Oc1ccccc1OC)c1ccccc1 (configuration not stated)
inactive: Potency [1] | Potency [2] | Potency [3] | Potency [5]

CC(C)c1c2cc(-c3ccnc(NC4CCC(NC5CCOCC5)CC4)n3)ccc2nn1C (configuration not stated)
inactive: Potency [1]
active: Potency [2] 130 nM and 105 nM | Potency [3] 116 nM and 83.3 nM | Potency [4] 282 nM | Potency [5] 447 nM

COc1cc(N2CCC(N3CCN(C)CC3)CC2)ccc1Nc1ncnc(Nc2ccccc2S(=O)(=O)C(C)C)n1
inactive: Potency [1]
active: Potency [2] 1.16 µM and 1.32 µM | Potency [3] 2.06 µM and 2.63 µM | Potency [5] 8910 nM

NS(=O)(=O)c1ccc(NC(=O)CCC(=O)O)cc1
inactive: Potency [1] | Potency [2] | Potency [3] | activity (max response) [4] 4.28% | Potency [5]

CN1CCN(C(=O)C2CCCCC2)CC1
inactive: Potency [1] | Potency [2] | Potency [3] | Potency [5]

CCCN1CCN(c2ccc(C(=O)NC3(C(=O)NCC#N)CCCCC3)cc2)CC1
inactive: Potency [1] | Potency [2] | Potency [3] | activity (max response) [4] -11.1% | Potency [5]

CN(C)CCC(c1ccccc1)c1ccccn1 (configuration not stated)
inactive: Potency [1] | Potency [2] | Potency [3] | activity (max response) [4] 13.1% | Potency [5]

CC1(C)S[C@@H]2[C@H](N=CN3CCCCCC3)C(=O)N2[C@H]1C(=O)O
inactive: Potency [1] | Potency [2] | Potency [3] | activity (max response) [4] 3.39% | Potency [5]

Cn1c([N+](=O)[O-])cnc1COC(N)=O
inactive: Potency [1] | Potency [2] | Potency [3] | activity (max response) [4] -4.89% | Potency [5]

CC(=O)OCC(=O)Nc1cc(C#N)cc(NC(=O)COC(C)=O)c1Cl
inactive: Potency [1] | Potency [2] | Potency [3] | activity (max response) [4] -0.531% | Potency [5]

CC(C)=CCNc1ncnc2c1ncn2[C@@H]1O[C@H](CO)[C@@H](O)[C@H]1O
inactive: Potency [1]
active: Potency [2] 820 nM | Potency [3] 0.58 µM | Potency [5] 7310 nM

CC(C)[C@@H]1CC[C@@H](C)CC1=O
inactive: Potency [1] | Potency [2] | Potency [3] | activity (max response) [4] 11.9% | Potency [5]

O=C1CC(c2ccc(Cl)cc2)CC(=O)N1
inactive: Potency [1] | Potency [2] | Potency [3] | activity (max response) [4] 13.6% | Potency [5]

CNc1c2c(nn1C)CCCC2
inactive: Potency [1] | Potency [2] | Potency [3] | activity (max response) [4] -0.416% | Potency [5]

COc1ccc(CCC(C)=O)cc1
inactive: Potency [1] | Potency [2] | Potency [3] | Potency [5]

O=C(O)[C@H](O)c1ccccc1
inactive: Potency [1] | Potency [2] | Potency [3] | Potency [5]

CC(=O)CCCCn1c(=O)c2c(ncn2C)n(C)c1=O
inactive: Potency [1] | Potency [2] | Potency [3] | activity (max response) [4] 7.09% | Potency [5]

Cc1nc(-c2ccc(Cl)cc2)oc1COC(C)(C)C(=O)O
inactive: Potency [1] | Potency [2] | Potency [3] | activity (max response) [4] -4.84% | Potency [5]

CCCn1cnc2c1c(=O)n(CCCCC(C)=O)c(=O)n2C
inactive: Potency [1] | Potency [2] | Potency [3] | Potency [5]

Cc1ccc(S(=O)(=O)NC(=O)NC2CCCCC2)cc1
inactive: Potency [1] | Potency [2] | Potency [3] | Potency [5]

Cc1cc2c(cc1S(N)(=O)=O)S(=O)(=O)CCC2
inactive: Potency [1] | Potency [2] | Potency [3] | activity (max response) [4] 12.2% | Potency [5]

CC(=O)Nc1ncc([N+](=O)[O-])s1
inactive: Potency [1] | Potency [2] | Potency [3] | activity (max response) [4] 10.5% | Potency [5]

Cc1cc(C)c(NC(=O)CN(CC(=O)O)CC(=O)O)c(C)c1Br
inactive: Potency [1] | Potency [2] | Potency [3] | activity (max response) [4] 9.39% | Potency [5]

O=C1NC(c2ccccc2)(c2ccccc2)C(=O)N1COP(=O)(O)O
inactive: Potency [1] | Potency [2] | Potency [3] | Potency [5]

COc1ncnc(NS(=O)(=O)c2ccc(N)cc2)c1OC
active: Potency [6] 4690 nM | Potency [7] 7430 nM | Potency [8] 2350 nM | Potency [9] 1180 nM | Potency [10] 1180 nM | Potency [11] 1660 nM | Potency [12] 1870 nM | Potency [13] 935 nM
inactive: Potency [1] | Potency [2] | activity (max response) [4] -3.79% and 4.29% | Potency [5]
